Measurements as given in PubChem BioAssay (Tox21).
“And” between values parts separate entries of the source, which are not always exact repeats. Equal values may be shown once. Records with an inconclusive call do not appear. A call without a number means that no potency is given here. A structure can be active in one record and inactive in another. The source made the active and inactive calls. The call rests on the fitted dose curve; in most records, active means well fitted activation curve with a large enough effect in the repeat runs; inconclusive means weak or mixed curves; inactive means flat fitted curve, though single readings scatter.

assay: A CellTox Green Cytotoxicity Assay to monitor cytotoxicity in HEK293 cells - 32 hour (AID 1224881); conditions: CellTox Green fluorescence; series mostly up to 76.8 µM; further: nearly all actives have a fitted effect of over 40% in size
In short: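 Fluorescence intensity, read at 0, 8, 16, 24, 32 and 40 h of compound treatment, reflected dye binding to DNA of dead HEK293 cells; compounds (23 nL, DMSO) were added 5 h after plating cells with reagent.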
Potency means the concentration at half of the fitted maximal effect.

Compound | Potency | cytotoxicity increase
Nc1cc(Cl)ccc1Cl | inactive | 
O=c1[nH]c(Cl)c(Cl)cc1Cl | inactive | 
CCCCCCCCCCCCCCn1cc[n+](C)c1 | 34.7 µM (active) and 38.5 µM (active) and inactive | 
CSC(=O)c1c(C(F)F)nc(C(F)(F)F)c(C(=O)SC)c1CC(C)C | inactive | 
Cc1ccc(C)c2ccccc12 | 38.9 µM (active) | 
CC(Cc1ccccc1)N(C)Cc1ccco1 (stereo unspecified) | inactive | 
O=C(CCCCl)c1ccc(F)cc1 | inactive | 
O=C(NC(=O)c1ccccc1Cl)Nc1ccc(OC(F)(F)F)cc1 | inactive | 
Oc1cccc(Cl)c1Cl | inactive | 
CCCCC/C=C\C/C=C\C/C=C\C/C=C\CCCC(=O)NCC(=O)O | inactive | 
O=C(N[C@H]1N=C(c2ccccc2F)c2cccc3c2N(CC3)C1=O)c1cc2ccccc2[nH]1 | inactive | 
CNC(C)(C)Cc1ccccc1 | inactive | 
O=[N+]([O-])[O-].[Tl+] | inactive | 
ClC(Cl)C(Cl)(Cl)Cl | inactive | 
C[C@@H]1CC2=CC(=O)CC[C@@H]2[C@H]2CC[C@@]3(C)[C@@H](CC[C@]3(C)O)[C@@H]21 | inactive | 
Brc1ccc(Oc2ccc(Br)cc2Br)c(Br)c1 | inactive | 
CC(=O)[O-].CC(=O)[O-].CC(=O)[O-].[Sb+3] |  | 3.11% [at 2.72 µM] (inactive)
COP(=S)(OC)Oc1nc(Cl)c(Cl)cc1Cl | inactive | 
CC(C)Br | inactive | 
[O-][Cl+3]([O-])([O-])O | inactive | 
CC(C)[C@@H](Nc1ccc(C(F)(F)F)cc1Cl)C(=O)OC(C#N)c1cccc(Oc2ccccc2)c1 (stereo partly specified) | inactive | 
